The results in this text go back to PubChem BioAssay (EPA / NIEHS).

Active and inactive are the calls of the source. The calls were made as follows: active = hit-call score of the fitted dose curve at least 0.9, where 1 is the maximum; inactive = score below 0.9.

Read-out in assay [1]: Tissue plasminogen activator (tPA), PLAT (gene 5327)
As to the kind of experiment: BSK_BE3C_tPA: BioMAP Diversity Plus: BE3C Assay for Tissue plasminogen activator (tPA) Biomarker Activity (AID 2283041).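 Also: tPA level quantified by ELISA one day after compound addition.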 The conditions noted are these: primary human bronchial epithelial cells; actives raise or lower the signal. The gist of the method: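 Using human lung primary bronchial epithelial cells, tPA was measured by ELISA 24 h after dosing; data fitted relative to DMSO.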

Read-out in assay [2]: Interleukin-8 (IL8), CXCL8 (gene 3576)
In words: BSK_CASM3C_IL8: BioMAP Diversity Plus: CASM3C Assay for Interleukin-8 (IL8) Biomarker Activity (AID 2283042).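 Also: IL-8 protein level quantified by ELISA.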 The conditions noted are these: primary human coronary artery smooth muscle cells; actives raise or lower the signal.

Read-out in assay [3]: Human Leukocyte Antigen - DR isotype (HLADR), HLA-DRA (gene 3122)
As to the kind of experiment: BSK_CASM3C_HLADR: BioMAP Diversity Plus: CASM3C Assay for Human Leukocyte Antigen - DR isotype (HLADR) Biomarker Activity (AID 2283043).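 Also: cell-surface HLA-DR protein level quantified by ELISA.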 The conditions noted are these: primary human coronary artery smooth muscle cells; actives raise or lower the signal.

Read-out in assay [4]: Macrophage colony-stimulating factor (MCSF), CSF1 (gene 1435)
In words: BSK_CASM3C_MCSF: BioMAP Diversity Plus: CASM3C Assay for Macrophage colony-stimulating factor (MCSF) Biomarker Activity (AID 2283044).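 Also: M-CSF protein amount quantified by ELISA after 24 h exposure.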 Particulars: primary human coronary artery smooth muscle cells; actives raise or lower the signal.

Read-out in assay [5]: Low-density lipoprotein receptor (LDLR), LDLR (gene 3949)
In words: BSK_CASM3C_LDLR: BioMAP Diversity Plus: CASM3C Assay for Low-density lipoprotein receptor (LDLR) Biomarker Activity (AID 2283045).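 Also: LDLR protein level on the cell surface quantified by ELISA.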 The conditions noted are these: primary human coronary artery smooth muscle cells; actives raise or lower the signal.

Read-out in assay [6]: Monocyte Chemoattractant Protein-1 (MCP1), CCL2 (gene 6347)
In words: BSK_CASM3C_MCP1: BioMAP Diversity Plus: CASM3C Assay for Monocyte Chemoattractant Protein-1 (MCP1) Biomarker Activity (AID 2283046).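 Also: MCP-1 level quantified by ELISA 24 h after dosing.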 The conditions noted are these: primary human coronary artery smooth muscle cells; actives raise or lower the signal.

The nature of assay [7]: BSK_CASM3C_Proliferation: Cell Proliferation Assessment in the BioMAP Diversity Plus: CASM3C Assay (AID 2283047).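 Also: sulforhodamine B total protein stain as relative cell number at 560 nm; sub-confluent cells exposed 48 h before staining; fitted both ways against DMSO so gain or loss of cell number.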 Particulars: primary human coronary artery smooth muscle cells.
Read-out in assay [8]: Monokine induced gamma interferon (MIG), CXCL9 (gene 4283)
As to the kind of experiment: BSK_CASM3C_MIG: BioMAP Diversity Plus: CASM3C Assay for Monokine induced gamma interferon (MIG) Biomarker Activity (AID 2283048).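 Also: MIG protein level measured by ELISA.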 The conditions noted are these: primary human coronary artery smooth muscle cells; actives raise or lower the signal.

Read-out in assay [9]: serum amyloid A (SAA), SAA1 (gene 6288)
As to the kind of experiment: BSK_CASM3C_SAA: BioMAP Diversity Plus: CASM3C Assay for serum amyloid A (SAA) Biomarker Activity (AID 2283049).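 Also: SAA protein level quantified by ELISA.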 The conditions noted are these: primary human coronary artery smooth muscle cells; actives raise or lower the signal.

A short description of assay [10]: BSK_CASM3C_SRB: Viability Assessment in the BioMAP Diversity Plus: CASM3C Assay (AID 2283050).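 Also: total protein by SRB staining as cytotoxicity measure in parallel cultures; cells exposed to compound for 24 h.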 Particulars: primary human coronary artery smooth muscle cells.
Read-out in assay [11]: Thrombomodulin, THBD (gene 7056)
In words: BSK_CASM3C_Thrombomodulin: BioMAP Diversity Plus: CASM3C Assay for Thrombomodulin Biomarker Activity (AID 2283051).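 Also: thrombomodulin protein level measured by ELISA 24 h after dosing.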 The conditions noted are these: primary human coronary artery smooth muscle cells; actives raise or lower the signal.

Read-out in assay [12]: Tissue Factor, F3 (gene 2152)
As to the kind of experiment: BSK_CASM3C_TissueFactor: BioMAP Diversity Plus: CASM3C Assay for Tissue Factor Biomarker Activity (AID 2283052).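 Also: cell surface tissue factor protein level read by ELISA.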 Particulars: primary human coronary artery smooth muscle cells; actives raise or lower the signal.

Read-out in assay [13]: Interferon-gamma inducible Protein 10 (IP10), CXCL10 (gene 3627)
In words: BSK_hDFCGF_IP10: BioMAP Diversity Plus: hDFCGF Assay for Interferon-gamma inducible Protein 10 (IP10) Biomarker Activity (AID 2283053). Particulars: primary human foreskin fibroblasts; actives raise or lower the signal. The gist of the method: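 Chemical-treated human skin fibroblasts (primary) were sampled at 24 h for IP-10 by ELISA. Both increases and decreases relative to DMSO were scored.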

Read-out in assay [14]: Urokinase-type plasminogen activator receptor (uPAR), PLAUR (gene 5329)
As to the kind of experiment: BSK_CASM3C_uPAR: BioMAP Diversity Plus: CASM3C Assay for Urokinase-type plasminogen activator receptor (uPAR) Biomarker Activity (AID 2283054).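 Also: cell-surface uPAR protein level quantified by ELISA.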 The conditions noted are these: primary human coronary artery smooth muscle cells; actives raise or lower the signal.

Read-out in assay [15]: Vascular cell adhesion molecule 1 (VCAM1), VCAM1 (gene 7412)
In words: BSK_CASM3C_VCAM1: BioMAP Diversity Plus: CASM3C Assay for Vascular cell adhesion molecule 1 (VCAM1) Biomarker Activity (AID 2283055).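 Also: VCAM-1 protein level quantified by ELISA on the cells.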 The conditions noted are these: primary human coronary artery smooth muscle cells; actives raise or lower the signal.

Read-out in assay [16]: Collagen III, COL3A1 (gene 1281)
In words: BSK_hDFCGF_CollagenIII: BioMAP Diversity Plus: hDFCGF Assay for Collagen III Biomarker Activity (AID 2283056). The conditions noted are these: primary human foreskin fibroblasts; actives raise or lower the signal. The gist of the method: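 Cells: human foreskin fibroblasts, primary. Dosing followed by 24 h incubation, then ELISA for collagen III. Both increases and decreases scored relative to DMSO.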

Read-out in assay [17]: Epidermal growth factor receptor (EGFR), EGFR (gene 1956)
In words: BSK_hDFCGF_EGFR: BioMAP Diversity Plus: hDFCGF Assay for Epidermal growth factor receptor (EGFR) Biomarker Activity (AID 2283057). The conditions noted are these: primary human foreskin fibroblasts; actives raise or lower the signal. The procedure, abridged:
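Cell-based multiplexed assay in primary human foreskin fibroblasts. EGFR is read by ELISA 24 h after treatment and compared with DMSO controls.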

Read-out in assay [18]: Interleukin-8 (IL8), CXCL8 (gene 3576)
As to the kind of experiment: BSK_hDFCGF_IL8: BioMAP Diversity Plus: hDFCGF Assay for Interleukin-8 (IL8) Biomarker Activity (AID 2283058). The conditions noted are these: primary human foreskin fibroblasts; actives raise or lower the signal. The gist of the method: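 IL-8 levels from compound-treated primary human fibroblasts were read by ELISA at 24 h, with DMSO serving as baseline for bidirectional fitting.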

Assay [19] is described as follows: BSK_hDFCGF_Proliferation: Cell Proliferation Assessment in the BioMAP Diversity Plus: hDFCGF Assay (AID 2283059).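 Also: curves fitted for both rise and fall of signal versus DMSO baseline.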 The conditions noted are these: primary human foreskin fibroblasts. The gist of the method: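 Sub-confluent human foreskin fibroblast cultures receive test chemical […]. Relative cell number is quantified by sulforhodamine B staining (0.1%, after 10% TCA fixation) at 560 nm, with bidirectional fitting referenced to DMSO.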

Read-out in assay [20]: Macrophage colony-stimulating factor (MCSF), CSF1 (gene 1435)
As to the kind of experiment: BSK_hDFCGF_MCSF: BioMAP Diversity Plus: hDFCGF Assay for Macrophage colony-stimulating factor (MCSF) Biomarker Activity (AID 2283060). Particulars: primary human foreskin fibroblasts; actives raise or lower the signal. The gist of the method:
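M-CSF levels, determined by ELISA, are taken at 24 h after dosing human skin fibroblasts. Responses in either direction are fitted with DMSO serving as the baseline.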

The AC50 is the midpoint of the concentration-response curve, whichever way the signal moves.

Regarding `CC1=C2C[C@H]3[C@@H](CC=C4C[C@@H](O)CC[C@@]43C)[C@@H]2CC[C@]12O[C@@H]1C[C@H](C)CN[C@H]1[C@H]2C`, the outcome in [1], in assay [2], in [3], in assay [4], in assay [6] and in [7] was inactive. In addition, the outcome in assay [8], in [9], in [10], in assay [11], in assay [12] and in [13] was inactive. The outcome in assay [14], in assay [15], in [16], in [17], in [18] and in assay [19] was inactive. For the same compound, in [20], the result was inactive. The AC50 in assay [5] is 2.8 µM (active).

With `Cc1cc(-c2ccc(N)c(C)c2)ccc1N`, the result in assay [1], in [2], in assay [3], in [4], in [5] and in assay [6] was inactive. Further, the result in [7], in assay [8], in [9], in [10], in [11] and in [12] was inactive. Further, the result in [13], in [14], in [15], in assay [16], in assay [17] and in [18] was inactive. Further, the outcome in assay [19] and in assay [20] was inactive.

In the case of `ClC(Cl)=C(c1ccc(Cl)cc1)c1ccc(Cl)cc1`, the result in assay [1], in assay [2], in [5], in assay [6], in assay [8] and in assay [9] was inactive. In addition, the result in [10], in assay [12], in assay [14], in assay [15] and in assay [17] was inactive. Moreover, the AC50 in assay [3] was 20 µM (active); in assay [4], 20 µM (active); in [7], 29.1 µM (active); in assay [11], 20 µM (active); in assay [13], 26.4 µM (active); in [16], 24.5 µM (active). Moreover, the AC50 is 30 µM (active) in assay [18], 5.36 µM (active) in [19] and 20 µM (active) in assay [20].

In the case of `CCOC(=O)C(O)(c1ccc(Cl)cc1)c1ccc(Cl)cc1`, the outcome in assay [1], in assay [2], in assay [3], in assay [4], in [5] and in [6] was inactive. The result in assay [8], in assay [9], in assay [12], in assay [14], in assay [17] and in [18] was inactive. For the same compound, the AC50 in assay [7] is 30 µM (active); in assay [10], 29.5 µM (active); in assay [11], 15 µM (active); in [13], 28.5 µM (active); in assay [15] it was 20 µM (active); in assay [16], 30.2 µM (active). For the same compound, the AC50 in [19] was 30.9 µM (active); in assay [20], 20 µM (active).

`O=S(=O)(O)C(F)(F)C(F)(F)C(F)(F)C(F)(F)C(F)(F)C(F)(F)F`: the outcome in assay [1], in assay [2], in [3], in assay [4], in assay [5] and in assay [6] was inactive. For the same compound, the outcome in assay [7], in assay [8], in assay [9], in [10], in assay [11] and in assay [12] was inactive. Moreover, the outcome in assay [13], in assay [14], in assay [15], in [16], in assay [17] and in [18] was inactive. Moreover, the result in assay [19] and in [20] was inactive.
